Data published in PubChem BioAssay (NCI).
This is part of a sample that, as a whole, favours compounds with a hit. Of some 83,000 tested, about 20% had one in any assay.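 Step 1: grow cells in 96-well plates. Step 2: add test compound at a single concentration. Step 3: incubate 48 h. Step 4: record percent growth.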 Activity calls are given as the source filed them. The calls were made as follows: active = growth percent below 10; inactive = the rest.

Tested on: MDA-MB-468 breast
Assay: NCI-60 one-dose screen, 48 h (100 = growth as untreated, 0 = no growth, -100 = all killed)
Details: 10 µM unless noted

Compound | growth
Cc1ccc(NCCN(C)CC(C)O)c2c(=O)c3ccccc3sc12 (centres undefined) | 13.5% (inactive)
Clc1cccc(Nc2ncnc3ccc(-c4cncc(-n5cnnn5)c4)cc23)c1 | -31.6% (active)
COc1cc(Nc2cc(C)nc(N3CCN(c4ccnc5cc(Cl)ccc45)CC3)n2)cc(OC)c1 | 11.2% (inactive)
CC(=O)Nc1nc(C)c(C(=O)NNS(=O)(=O)c2ccccc2)s1 | 107% (inactive)
N#C/C(=C\c1cccc2cnccc12)N1N=NC2C=CC=CC21 (centres undefined) | 32.9% (inactive)
CNC(=O)c1cc(Cn2nc(C)c(NC(=O)Nc3ccc(Cl)c(C(F)(F)F)c3)c2C)ccn1 | 97.5% (inactive)
COc1cc2nc(SCc3cc(OC)c(OC)c(OC)c3)n(Cc3ccccc3)c(=O)c2cc1OC | -10.1% (active)
COc1ccc(NC(=O)c2sc3nc4c(cc3c2N)C(O)CCC4)cc1 (centres undefined) | 92.2% (inactive)
COc1cc(-c2nn(-c3cccc(NC(=O)NCCNC(=O)c4ccccc4)c3)cc2-c2ccncc2)ccc1Cl | 12.1% (inactive)
COc1ccc(C2CC(c3ccc(OC)cc3O)=NN2c2ccc(S(N)(=O)=O)cc2)cc1 (centres undefined) | 56% (inactive)
CC(C)[C@H](NC(=O)Cn1cc(C(=O)O)nn1)C(=O)O | 98.9% (inactive)
c1ccc(CSc2nnc3c4c5c(sc4nc(-c4cccnc4)n23)CCCCCC5)cc1 | 0.132% (active)
COc1ccc(/C=C2\N=C3SC=C(N)N3C2=O)cc1 | -31.9% (active)
CC1(C)CC[C@]2(c3nnc(-c4ccncc4)o3)CC[C@]3(C)C(=CC[C@@H]4[C@@]5(C)CCC(=O)C(C)(C)[C@@H]5CC[C@]43C)[C@@H]2C1 | 80% (inactive)
